According to ChEMBL document CHEMBL4513216, “Probing the Open Global Health Chemical Diversity Library for Multistage-Active Starting Points for Next-Generation Antimalarials” (ACS Infect Dis, 2020):
Hit rate of the full screen: of about 65,000 compounds, about 2,100 (3.2%) showed an effect of 50% or more. The median lay at about -52%. Many of the other results were omitted from the sample, so strong results are more common in it than they were.

Tested on: Plasmodium falciparum
Assay: Screen against P. falciparum Asexual Blood Stage (ABS), at 5uM
Type: functional, Dd2
Settings: tested at 5 uM

Structure (SMILES) | INHIBITION [%]
c1cnc(NC[C@H]2OC[C@@H]3CCN(Cc4cccnc4)C[C@@H]32)nc1 | -37.6
CC(c1cn2ccsc2n1)n1cc2[nH]cccc-2c1=O (stereo unspecified) | -134
Cc1ncccc1OCC(=O)N1CCN[C@H]2CS(=O)(=O)C[C@H]21 | -151
Cc1cccc(OCC2CCCN(C(=O)CN(C)C3CCNCC3)C2)c1 (stereo unspecified) | 73.8
CC(=O)C1(c2ccccc2)CCN(C(=O)c2ccc3nnnn3c2)CC1 | -106
O=C(C1CCN(S(=O)(=O)N2CCCC2)CC1)N1CCC2(CC1)OCCO2 | -133
O=S(=O)(c1ccccc1)N1C[C@@H]2CCN[C@@H]2C1 | 24.4
NC(=O)C1(Cc2ccc(-c3ccccc3)cc2)CCNC1 (stereo unspecified) | 92.7
Nc1nc(N)c2c(n1)OC1(CCN(Cc3nccs3)C1)C2 (stereo unspecified) | -96
CNC(=O)CN1CCO[C@H]2CN(CC3CC3)C[C@H]21 | -76.5
NCC1[C@H]2CN(Cc3ccccc3F)C[C@@H]12 (stereo partly specified) | 68.2
NC1(C(=O)NCC2CCCN(Cc3ccccc3F)C2)CCCC1 (stereo unspecified) | 85.6
CN1CCc2c(C#N)c(NCCCO)n3cnnc3c2C1 | -82.4
COc1ccccc1OCCN(C)c1cc(C)nc(N)n1 | 70.2
CN(Cc1cccc(F)c1)C(=O)CS(=O)(=O)Cc1c(Cl)cccc1Cl | 82.7
Cc1cnn(CC(C)NCC(=O)NC2CCOCC2)c1 (stereo unspecified) | 14.5
O=C(c1cc(-n2cnnn2)ccc1Cl)N1CCC2(CC1)OCCO2 | -29.7
COc1ccc(CN2C[C@H]3CCC[C@@H](CN(C)C)[C@H]3C2)cn1 | 50
C[C@@H]1CN(C(=O)C2CCS(=O)(=O)CC2)CC[C@@]1(O)C1CCOCC1 | 71.2
CNS(=O)(=O)CC(=O)NC(C)Cc1cccc(Cl)c1 (stereo unspecified) | -15.4
COCc1cncc2c1CCN(Cc1ccccn1)C2 | -65.2
OCCCN(CCc1cccc(F)c1)C1CC1 | -63.8
CCOCc1nc2c(c(N3CCN4CCCC4C3)n1)CCNCC2 (stereo unspecified) | -33.2
CC(C)N1CCC2(CC1)CC(NCc1ccccn1)c1ccccc1O2 (stereo unspecified) | 70.7
O=C(NCCc1c[nH]cn1)c1ccccc1C1CCNC1 (stereo unspecified) | -101
O=C(NCCCNc1ccc(C(F)(F)F)cn1)c1ccc(F)cc1F | 72.5

Structure (SMILES) | INHIBITION [%]
Cn1c(CCN2CCN(c3ccc(O)cc3)CC2)nc2ccccc21 | -128
CCCN1CCC[C@]2(CCC(=O)N2Cc2ccncc2)[C@H]1CC | -97.5
Cc1cc(CN(C)C(=O)CN2CCCC2=O)no1 | -32.3
Cc1n[nH]c2c1C(c1ccc3c(c1)OCO3)SCC(=O)N2 (stereo unspecified) | -22
CC(C)CNC(=O)[C@H]1C[C@H]2CN(Cc3cccnc3)C[C@@H]1O2 | -30.9
c1cncc(CN2CCO[C@H]3[C@H](OCCN4CCCC4)CC[C@@H]32)c1 | -68.3
O=C1CSC(c2ccc3c(c2)OCO3)c2cn[nH]c2N1 (stereo unspecified) | -10.6
Cc1ccsc1CNCC1CCCN1c1cccnn1 (stereo unspecified) | 78.8
Cc1cc(NC2CC3(CCN(Cc4ncccc4F)C3)C2)ncn1 (stereo unspecified) | -37.1
COc1ccccc1OCCCN(C)c1cc(C)nc(N)n1 | 73.5
CN1CCN(c2ccc(F)cc2C(N)=O)CC1 | -105
CS(=O)(=O)CCCNC1(c2ccc(Br)cc2)CCC1 | 78.5
CO[C@H]1COCCN(Cc2c[nH]c3ccccc23)C1 | -48.4
COCC(=O)N1CC[C@H]2[C@H]1CCN2CC(C)C | -34.8
O=C(CC1CCCC1)N1C[C@@H]2C[C@@H]1CN2 | -57.9
CCC(C)N1CCc2nc(N3CCCC3)nc(NC(C)C)c2C1 (stereo unspecified) | 78
c1cc(COC[C@]23COC[C@H]2CN(Cc2ccsc2)C3)ccn1 | 41.6
CCN1CCN(C(=O)c2cn(Cc3ccccc3)c3ncccc23)CC1 | 20.5
CN1CCN(Cc2cccnc2)C(=O)C12CCN(S(C)(=O)=O)CC2 | -18.9
CC(C)NC(=O)[C@H]1C[C@H]2NCCO[C@@H]2C1 | -33.9
COc1c(CNCCc2c[nH]c3ccccc23)c(C)nn1C | -60.7
CC(C)CN1CCC2(CC1)C(=O)Nc1ccc(C(=O)NC(C)C)cc12 | -39.5
CC(=O)NC[C@H]1C[C@@H]2CCN1C[C@@H]2c1cc(-c2cccs2)nn1C | -50.5
COc1ccc(CNC(C)c2ccccc2Cl)c(OC)c1OC (stereo unspecified) | 75.6
CCCN1CC2(CCN(c3ncc(F)cn3)CC2)CC1C(=O)O (stereo unspecified) | -31.5
CCCN1CCN(C(=O)c2cnc(C)nc2)[C@H]2CS(=O)(=O)C[C@H]21 | -183

Structure (SMILES) | INHIBITION [%]
CNC(=O)c1ccc2c(c1)C1(CCN(CC3CC3)CC1)C(=O)N2 | -44.8
Cc1c(NC(=O)NC2CN3CCC2CC3)cccc1C(=O)N1CCCC1 (stereo unspecified) | -83.7
CC[C@H]1CN2CC[C@H]1C[C@@H]2CNC(=O)NC1CCCCC1 | -27.6
O=C(c1cnn2c1OCCC2)N1CCC2(CC1)OCCO2 | -54.5
CCn1cc(CN2CCCC(COc3ccc(F)cc3)C2)cn1 (stereo unspecified) | 75.5
CSc1cccc(CN(C)C(=O)c2cccc(C3CCCNC3)c2)c1 (stereo unspecified) | 77.5
NC(=O)c1cnn2c1NCC(CNCC1(c3ccccc3)CCC1)C2 (stereo unspecified) | 22.7
CN(c1ncccc1C#N)C1CCN(CCc2ccccn2)CC1 | 20.6
CCN(C)C[C@@H]1CN(Cc2cccc(Cl)c2)C[C@@H]1CO | 83.6
Cn1cc(C2=CCN(CCCOc3ccc(C(N)=O)cc3)CC2)cn1 | -64.5
Cn1ccnc1CNC1CCCOc2c1ccc1ccccc21 (stereo unspecified) | 77.2
O=C1Nc2ccccc2C12CCN(Cc1nccs1)CC2 | -15.8
Fc1cccc(Nc2nc(N3CCCC3)nc3c2CNCC3)c1 | 84.3
Cc1cccnc1[C@H](C)Nc1nc(-c2cccnc2)nc2c1CNC2 | 78
O=C([C@H]1C[C@H]2OCC[C@H]2N(Cc2ccccn2)C1)N1CCCCO1 | -88.5
Cc1ccc2c(c1)C(NC1CC1)CC21CCNCC1 (stereo unspecified) | 83.2
CCCNC1(c2ccc(Cl)cc2)CCOCC1 | 67.7
O=C1[C@@H]2CCN(C3CCC3)C[C@@H]2OCCN1Cc1ccncc1 | -35.3
Cc1cn2c(n1)C(CNCc1ccc(C)s1)CCC2 (stereo unspecified) | 91.1
Cc1n[nH]c2c1C(c1cc(F)cc(F)c1)SCC(=O)N2 (stereo unspecified) | -23.5
Cc1cc(CNC2(c3ccccc3)CCCCC2)no1 | 44.9
CC(C)S(=O)(=O)N1C[C@@H](c2ccccc2)[C@H]2[C@H]1CCCCCN2C | 20.4
Cc1noc(C)c1CN(C)C(=O)CN1CC(c2ccccc2)CC1=O (stereo unspecified) | -83.2
COCCNC(=O)[C@@]12CCO[C@@H]1CCN(Cc1c(C)noc1C)C2 | -191
CN(CC1Cc2ccccc2CN1C)C(=O)Cc1cccs1 (stereo unspecified) | -12.1
Cc1nc(CN2CCCC2c2noc(C3CC3)n2)nc2ccccc12 (stereo unspecified) | 78.7

Structure (SMILES) | INHIBITION [%]
CNC(=O)CN1CCC12CCN(C(=O)Cc1ccccc1)C2 (stereo unspecified) | -6.6
Cc1noc(C)c1CN1CCOC2(CCCN(c3nccs3)C2)C1 (stereo unspecified) | -36.8
Cc1n[nH]c2c1C(c1ccc(Br)cc1)SCC(=O)N2 (stereo unspecified) | -33.1
FC(F)Oc1ccccc1CN1CCCC(c2nccn2CC2CC2)C1 (stereo unspecified) | 86.4
CC(=O)N1CCC(CCNC(C)Cc2ccc(F)cc2)CC1 (stereo unspecified) | -0.762
O=C1N(Cc2cccc(F)c2)CCC12CCCNC2 (stereo unspecified) | -20.3
O=C(C1CC=CC1)N1CCC2(CC1)OCCO2 | -69.1
CN1C(Cn2cccn2)C[C@@H]2CN(Cc3ccccn3)CC[C@@H]21 (stereo partly specified) | 41.6
CC(O)CN1CCC(CNCc2ccc(OC(F)(F)F)cc2)CC1 (stereo unspecified) | 86.9
COc1cccc(CCNCc2c(C)nn(C)c2N(C)C)c1 | 49
c1cncc(OC[C@]23COC[C@H]2CN(C2CCOCC2)C3)c1 | -10.4
c1cnc(N2C[C@H]3CCN(Cc4ccncc4)C[C@H]3C2)nc1 | -82.6
Cc1c(F)cccc1S(=O)(=O)NC(C)(C)CN | 80.9
N#CC1(C(=O)NCC2CCC3(CCNCC3)O2)CC1 (stereo unspecified) | 22.6
Cc1nc(CO[C@@H]2CN(Cc3cccnc3)[C@@H]3COC[C@@H]32)cs1 | -14.2
COC(=O)NCCC(=O)NC(C)Cc1ccccc1Br (stereo unspecified) | -138
CCc1cc(N2CCNCC2)n2nc(C)c(C)c2n1 | -115
COCCN1CCN(S(=O)(=O)C2CC2)Cc2cccnc21 | -40.8
O=C(O)[C@@H]1CN(CC(=O)N2CCCCCC2)C[C@H]1c1ccc(F)cc1 | -66.2
c1ccc(Oc2nccc3occc23)c(CN2CCCCC2)c1 | 72.9
O=C(CC1CC1)N[C@@H]1CN(Cc2cccnc2)C[C@@H]2CCCO[C@@H]21 | -42.5
CN1CC2(CCNCC2)CC1C(=O)NCCCNc1cccnc1 (stereo unspecified) | -62
COc1cc(OC)cc(C2SCC(=O)Nc3ccsc32)c1 (stereo unspecified) | -38.5
